# Measured values from PubChem BioAssay AID2384 (Southern Research Specialized Biocontainment Screening …, 2010).
# The campaign covered roughly 2,300 compounds. About 1,100 (48%) were called active. No rule for the calls is given here. So high a share suggests a set chosen from earlier hits. This is one part of the list. Measured potencies and affinities stand elsewhere.
# Assay: S. typhi counter-screen signal inhibition – fluorescence, 4 h, counter-screen for PhoP regulon inhibitor project, dose response (AID 2384)
# Conditions: S. typhi GFP reporter counter-screen; series mostly up to 150 µM
row,Structure (SMILES),inhibition
1,Oc1c(Br)cc(Br)cc1CNc1ccccn1,inactive
2,CC(C)N=C1NN=C(c2ccc(F)cc2)CS1,inactive
3,Cc1c(O)cccc1C(=O)N[C@@H](CSc1ccccc1)[C@H](O)CN1C[C@H]2CCCC[C@H]2C[C@H]1C(=O)NC(C)(C)C,inactive
4,Cn1c(CN2CCCCC2)nc2cc(NS(=O)(=O)c3ccc(Cl)cc3)ccc21,inactive
5,COc1ccc(OCC(=O)Nc2ccc3c(c2)nc(CCN2CCC(C)CC2)n3C)cc1,inactive
6,O=C(Nc1ccccc1)C1=C(O)CC(c2ccc(Cl)cc2)N2CCN=C12 (centres undefined),inactive
7,O=c1c2cnn(-c3ccccc3)c2ncn1CCc1ccccc1,inactive
8,COc1ccccc1NC(=O)Cn1nc(-c2ccncc2)nc1SCC(=O)NC1CCCC1,inactive
9,O=C(NC(=O)c1ccccc1)OCC1CCCN2CCCCC12 (centres undefined),inactive
10,C=CCn1c(C)c(C(C)=O)c(SC)nc1=S,inactive
11,Nc1nonc1C(=O)NCCN=Cc1cc(Cc2ccccc2)cc(Br)c1O,inactive
12,CCN(CC)Cc1c(C(=O)N/N=C/c2cccs2)nnn1-c1nonc1N,inactive
13,CCOC(=O)c1c(C)[nH]c(C(=O)CN2C(=O)NC(C)(c3ccc4ccccc4c3)C2=O)c1C (centres undefined),inactive
14,CCOC(=O)C(NC(=O)c1cccnc1)(Nc1cccc(C)n1)C(F)(F)F (centres undefined),inactive
15,Nc1[nH]c(=O)ncc1F,inactive
16,N#CCC(=O)N/N=C/c1ccccc1Cl,inactive
17,COc1ccc(/C=N/NC(=O)c2cccnc2)cc1,inactive
18,O=C(Nc1cccnc1)c1cc(Br)c(Br)s1,inactive
19,CCN(CC)Cc1c(C(=O)N/N=C/c2cccc3ccccc23)nnn1-c1nonc1N,inactive
20,O=C(N/N=C/c1cccnc1)c1cccc(Cl)c1,inactive
21,CCN(CC)S(=O)(=O)c1cc(NC(=O)C2Cc3ccccc3C(=O)O2)ccc1C (centres undefined),inactive
22,Cc1ncc([N+](=O)[O-])n1CC(=O)NC1CCCC1,inactive

row,Structure (SMILES),inhibition
1,CC(C)C(c1nnnn1Cc1ccccc1)N(CCCO)Cc1cc2cc3c(cc2[nH]c1=O)OCO3 (centres undefined),inactive
2,COC(=O)c1ccc(CSc2ccc3nnc(-c4ccc(OC)c(OC)c4)n3n2)o1,inactive
3,CCOc1ccc2nnnn2n1,inactive
4,Cc1ccsc1/C=N/Nc1ccc(C(=O)O)cc1,inactive
5,Cc1ccsc1/C=N/NC(=O)c1ccncc1,inactive
6,CCOC(=O)C1Nc2c(F)cc(C)cc2C2c3ccccc3CC12 (centres undefined),inactive
7,CC1(C)CC(=O)C(C=NCC2CCN(C(=O)Cc3ccccc3)CC2)=C(O)C1,inactive
8,CC(C)c1ccc(NC(=O)CSc2nnc(-c3ccccn3)n2C)cc1,inactive
9,Cc1ccc(/C=N/NC(=O)CSc2nc3ccccc3n2C)s1,inactive
10,COc1ccc(NC(=O)CC2Sc3ncnn3C2=O)cc1 (centres undefined),inactive
11,COc1ccc(CCNC2CCCCC2)cc1,inactive
12,O=Cc1cc(CCC(=O)O)ccc1O,inactive
13,CCOC(=O)c1ccc(NC(=O)CSc2nc(N3CCOCC3)nc(N3CCOCC3)n2)cc1,inactive
14,CCOC(=O)c1ccc(NC(=O)c2cc3c(s2)CCC3)cc1,inactive
15,CCCCCCOc1ccc(N2C(=O)CC(SC(=NCC)NCC)C2=O)cc1 (centres undefined),inactive
16,CCCCOc1ccc(CN2CCC(O)CC2)cc1,inactive
17,Cc1cc(C)n2nc(SCn3nnc4ccccc4c3=O)nc2n1,inactive
18,O=C(CCNC(=O)c1ccco1)Nc1cccc(Br)c1,inactive
19,Cc1ccc(NC(=O)CSc2ccc(-c3ccco3)nn2)cc1,inactive
20,CCC1(CC)C(=O)NC(=O)NC1=Nc1cccc(OC)c1,inactive
21,Cc1ccc(N2C(N)=C(C#N)C(c3cccnc3)C3=C2CC(C)(C)CC3=O)cc1 (centres undefined),inactive
22,C=CCSc1nnc(NC(=O)CSc2nc3ccccc3o2)s1,inactive

row,Structure (SMILES),inhibition
1,COc1ccccc1C(=O)NNC1=C(C(=O)C(F)(F)F)CCC1,inactive
2,Cc1cc(C)c(-n2nnnc2SC(C)C)c(C)c1,inactive
3,COc1cc2c(cc1OC)[C@H](Cc1ccc(O)cc1)NCC2,inactive
4,Cc1cccc(N2CCN(C(=O)CCN3C(=S)NC(C)(C)CC3C)CC2)c1C (centres undefined),inactive
5,COc1ccc(C(=O)Oc2cc(C(=S)N3CCOCC3)ccc2OC)cc1,inactive
6,COc1cc2c(cc1OC)CN(C(=O)CCCN1C(=O)c3ccccc3C1=O)CC2,inactive
7,Cc1c(-n2c(SCC(=O)C(C)(C)C)nc3ccccc3c2=O)c(=O)n(-c2ccccc2)n1C,inactive
8,NC(=O)c1ccc[n+](CC(=O)c2cccc([N+](=O)[O-])c2)c1,inactive
9,NC(=O)c1cc(C(=O)c2ccc(Cl)cc2Cl)c[nH]1,inactive
10,O=Cc1ccc(N2CCCCCC2)cc1,inactive
11,CC(C)CN1CCN(Cc2cnc(N3CCOCC3)s2)CC1CCO (centres undefined),inactive
12,O=C1c2ccccc2NC(c2cccc([N+](=O)[O-])c2)N1CCc1ccccc1 (centres undefined),inactive
13,CN1C(=O)/C(=C2/C=Cc3ccccc3N2CCCS(=O)(=O)O)SC1=S,inactive
14,CCOC(=O)c1nc(C)n(-c2cc(Cl)ccc2Cl)n1,inactive
15,COc1ccccc1C1CN(c2ccc(F)cc2F)N=C1c1cccs1 (centres undefined),inactive
16,Cc1n[nH]c(=O)nc1NCCc1ccccc1,inactive
17,Cc1cccc(OCCSc2nnc(-c3ccoc3C)n2C)c1,inactive
18,CC(C)CC(=O)N1CCN(C(=O)CCC2CCCC2)CC1,inactive
19,Cc1cccc(NC(=O)C2CCCN2S(=O)(=O)c2ccc3c(c2)n(C)c(=O)c(=O)n3C)c1 (centres undefined),inactive
20,Cc1cc(=O)oc2ccc(OCC(=O)N3CCC(C)CC3)cc12,inactive
21,O=C(Nc1ccc(Cl)cc1)N1CCCN(Cc2ccccc2F)C1,inactive
22,O=C(COc1ccc(Cl)cc1)N1CCN(C2CCCC2)CC1,inactive

row,Structure (SMILES),inhibition
1,O=C(CCN1CCOCC1)Nc1ccccc1,inactive
2,O=C(O)COc1ccc(F)cc1Br,inactive
3,O=C(/C=C/c1ccc(Cl)cc1Cl)NCc1ccncc1,inactive
4,CCCSc1nc2cc(OC)c(OC)cc2c(=N)n1CCCN1CCOCC1,inactive
5,CC(C)(C)c1nc(SCC(=O)NCc2ccco2)c2ccccc2n1,inactive
6,COc1ccccc1Nc1nc(Cl)c(C=O)s1,inactive
7,CC(C)(C)c1ccc(NC(=O)NCc2ccco2)cc1,inactive
8,COc1ccccc1-n1nc(C(=O)NCc2ccco2)c2ccccc2c1=O,inactive
9,CCOC(=O)c1cc(-c2ccncc2)nc2c1c(C)nn2-c1ccccn1,inactive
10,COc1cc(C(c2nnnn2C2CCCC2)N2CCN(C)CC2)cc(OC)c1OC (centres undefined),inactive
11,COc1ccc(N=CC2=C(Nc3ccc(OC)cc3)c3c(C)nn(-c4ccccn4)c3CC2)cc1,inactive
12,Cc1cc(C)nc(SCC(=O)Nc2sc3c(c2C#N)CCC(C)C3)n1 (centres undefined),inactive
13,O=C(CSc1ncc(-c2ccc(F)cc2)[nH]1)NCc1ccco1,inactive
14,O=C(CSc1nc2c(c(=O)n1-c1ccc(F)cc1)SCC2)NCc1ccco1,inactive
15,Oc1ccccc1N=Cc1c(O)ccc2oc3c(c12)CCCC3,inactive
16,CCCCOc1ccc(C2=NNC(=O)CC2)cc1,inactive
17,Cc1c(C(=O)Nc2ccncc2)sc2nc(-c3ccc(F)cc3)cn12,inactive
18,Cc1ccc(C(=O)Nc2ccc3c(c2)ncn3C)cc1,inactive
19,Cc1cc(C)c([C@@H]2C[C@H]3CN(C4CCCC4)C(=O)[C@]34CCCN24)c(-n2cccn2)c1,inactive
20,O=C(Oc1ccc[nH]c1=O)c1cc([N+](=O)[O-])cc([N+](=O)[O-])c1,inactive
21,Cc1ccc(C)c2[nH]c(=O)c(CN(Cc3cccnc3)C(=S)NCc3ccco3)cc12,inactive
22,C#CCOCCOCCOCCNc1nc(N2CCN(C(=O)CCCCCCCCCCNC(=O)[C@H](CCCCN)n3cc(C[C@@H](C)CC)nn3)CC2)nc(N2CCN(C(=O)CCCCCCCCCCNC(=O)[C@@H]([C@H](C)O)n3cc(C)nn3)CC2)n1,inactive

row,Structure (SMILES),inhibition
1,C#CCOCCOCCOCCNc1nc(N2CCN(C(=O)CCCCCCCCCCNC(=O)[C@H](CO)n3cc(CCCSC)nn3)CC2)nc(N2CCN(C(=O)CCCCCCCCCCNC(=O)[C@H](CCCN=C(N)N)n3cc(C[C@@H](C)CC)nn3)CC2)n1,inactive
2,C#CCOCCOCCOCCNc1nc(N2CCN(C(=O)CCCCCCCCCCNC(=O)Cn3cc(C[C@@H](C)O)nn3)CC2)nc(N2CCN(C(=O)CCCCCCCCCCNC(=O)[C@H](CCCN=C(N)N)n3cc(C[C@@H](C)CC)nn3)CC2)n1,inactive
3,CCN(CC)CCCNC(=O)c1c(O)c2c([nH]c1=O)CCCC2,inactive
4,COc1cc(C(=O)Nc2ccc3c(c2)OCCO3)ccc1OC(C)C,inactive
5,Cc1ccc(S(=O)(=O)N2CCOCC2)cc1NC(=O)CSc1nc(N)cc(=O)[nH]1,inactive
6,C[C@@H](CO)NC(=O)c1ccc2c3n(nc2c1)-c1ccc(Cl)cc1CO3,inactive
7,Cc1nc2nc(COc3ccccc3)nn2c(C)c1Cl,inactive
8,CC(C)C(=O)Nc1ccccc1-c1nc2ccccc2[nH]c1=O,inactive
9,CCc1nnc(NS(=O)(=O)c2ccc(NC(=S)NC(=O)/C=C/c3ccc(C(C)C)cc3)cc2)s1,inactive
10,O=C(/C=C/c1ccccc1)OCc1cnc(Cl)s1,inactive
11,O=C(/C=C/c1ccccc1)NC(=S)N1CCSCC1,inactive
12,COc1ccccc1-n1c(SCC(=O)O)nnc1-c1ccc(S(=O)(=O)N2CCCCC2)cc1,inactive
13,O=C(CCSCc1ccccc1F)NCc1cccs1,inactive
14,Nc1cc(N2CCOCC2)c(Cl)cc1[N+](=O)[O-],inactive
15,O=C(NC1CC1)C1CCN(C2CCN(C(=O)Cc3ccc(F)cc3)CC2)CC1,inactive
16,CCCC(=O)N1CCN(c2ccc(NC(=S)NC(=O)c3cccc(C)c3)cc2)CC1,inactive
17,Cc1ccc(NC(=O)C(=O)NNC(=O)c2cccs2)cc1,26.1% [at 2.34 µM] (inactive)
18,COc1ccc(-c2noc(CCC(=O)Nc3cccc(C)c3)n2)cc1,inactive
19,O=C(NNC(=O)c1cccs1)c1ccc2ccccc2c1,inactive
20,COc1cc(C(=O)NC(=S)Nc2cccc3nc(C)ccc23)cc(OC)c1OC,inactive
21,COC(=O)c1ccc(NC(=S)NNC(=O)c2ccccc2)cc1,inactive
